According to the supplement of paper PMC12636033:
± gives the standard deviation of the averaged measurements. The full ranking holds about 33,000 sequences; the median of “E-score (rank enrichment, -0.5 to 0.5)” is about -0.0028, and the highest 2% start at about 0.23. The list comes from a sample in which the highest values are over-represented; it also holds similar and randomly drawn sequences.

System: 2Sb-muMax20 (muMax20 with two 1,3-bis(methyl)benzene Cys staples, A13C/A17C and Q88C/A92C, C-terminal Lys)
Test: PBM 8-mer E-score (E-score (rank enrichment, -0.5 to 0.5)); higher = stronger preferential binding
Description: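 Protein binding microarray (universal PBM chip covering all 10-mers in fixed probe flanks) with chemically synthesized human Max(13-93) bHLH-LZ analogs (not full-length Max) bearing noncanonical residues (hArg, Tha, Aib, Nle at 65) and aromatic Cys staples. Read-out per 8-mer (and its reverse complement): E-score (rank-based enrichment, -0.5 to 0.5) and Z-score of median probe intensity.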

Row | Sequence | PBM 8-mer E-score
1 | AGGGCGGG | 0.272 ± 0.091
2 | CATAACCA | 0.16 ± 0.018
3 | AATAGTTG | 0.256 ± 0.032
4 | CACATCGG | -0.0961 ± 0.052
5 | AAGCAATT | 0.187 ± 0.017
6 | GCCCCTCA | -0.0171 ± 0.064
7 | AGCCATAA | 0.0405 ± 0.0087
8 | AGTCAATA | 0.09 ± 0.0033
9 | GAGGCTCC | -0.117 ± 0.064
10 | TTATGAAA | -0.0227 ± 0.036
11 | GCACACAC | -0.0369 ± 0.062
12 | GAATATTA | 0.238 ± 0.066
13 | GCTCCGTA | -0.181 ± 0.026
14 | TGGTACAA | 0.265 ± 0.021
15 | AACAGATA | -0.0213 ± 0.017
16 | CCGAATTA | -0.0865 ± 0.076
17 | CAAGGCAA | 0.0983 ± 0.056
18 | ATATGCCG | -0.076 ± 0.083
19 | CACACCCG | -0.111 ± 0.0078
20 | TAATTGCA | 0.178 ± 0.022
21 | AATCTAGA | -0.047 ± 0.028
22 | TCCTACGA | -0.0774 ± 0.011
23 | ACGCTCTG | -0.0545 ± 0.0079
24 | ATGTGATG | 0.108 ± 0.053
25 | ATAATGTC | 0.238 ± 0.021
26 | ATAGGGGA | 0.18 ± 0.0034

Row | Sequence | PBM 8-mer E-score
27 | ATTAATAC | 0.241 ± 0.012
28 | AGTAAGTA | 0.126 ± 0.027
29 | ATCAATTG | 0.257 ± 0.0066
30 | GATATATA | 0.152 ± 0.015
31 | ATAGCAAG | 0.157 ± 0.0043
32 | ACGTTATC | 0.0764 ± 0.057
33 | CCAGTAGA | -0.0423 ± 0.068
34 | AAGATACT | 0.151 ± 0.031
35 | ACTACGTC | 0.0847 ± 0.0011
36 | ATTAACTC | 0.136 ± 0.005
37 | AATCCCCA | 0.258 ± 0.01
38 | CACCCCAC | 0.319 ± 0.067
39 | GATAATTA | 0.0844 ± 0.0069
40 | ATCGGCCC | 0.0612 ± 0.096
41 | ATCTGTCC | 0.0828 ± 0.032
42 | ATTCCCCA | 0.345 ± 0.0051
43 | AAATTGCA | 0.0694 ± 0.01
44 | CCAACGCG | -0.0237 ± 0.021
45 | TCGCAGCA | -0.185 ± 0.015
46 | GCATGCGA | 0.266 ± 0.042
47 | TAAGATAA | 0.0702 ± 0.044
48 | AATATCCA | 0.0444 ± 0.082
49 | GTCGCGGA | -0.206 ± 0.07
50 | ACACGTAT | 0.205 ± 0.022
51 | AAACCTAT | -0.107 ± 0.033
52 | CACATTGG | -0.033 ± 0.038

Row | Sequence | PBM 8-mer E-score
53 | AACATGTT | 0.122 ± 0.0036
54 | TAACGATA | 0.261 ± 0.025
55 | GCCACCCC | 0.0125 ± 0.1
56 | AAGCGCTC | -0.108 ± 0.037
57 | AGGGGTTA | 0.135 ± 0.04
58 | AGGGGTGG | 0.287 ± 0.046
59 | CGTTAACA | 0.0451 ± 0.018
60 | ATCTCTGC | 0.124 ± 0.041
61 | CTATCTTC | 0.0336 ± 0.054
62 | ACCCCACC | 0.22 ± 0.074
63 | ATTTACGA | 0.13 ± 0.011
64 | GTATACAC | 0.0536 ± 0.025
65 | AATGAACA | 0.129 ± 0.016
66 | GTCCCCAC | 0.0697 ± 0.074
67 | ATGAACTA | 0.27 ± 0.054
68 | ACATATGG | 0.15 ± 0.036
69 | TTACTAAA | 0.035 ± 0.037
70 | ATAAGAAC | 0.239 ± 0.022
71 | ACCGTCAG | -0.115 ± 0.051
72 | AGTGGGCA | 0.0757 ± 0.023
73 | AAGTTTAT | 0.263 ± 0.011
74 | ACGTGATC | 0.187 ± 0.028
75 | GGAAATAC | -0.0227 ± 0.051
76 | AAATCACA | 0.199 ± 0.0051
77 | CTACCCCA | 0.259 ± 0.021
78 | CCTCTGGC | -0.104 ± 0.017

Row | Sequence | PBM 8-mer E-score
79 | ACGGCTTA | 0.0267 ± 0.027
80 | ACTTTCTC | 0.0106 ± 0.018
81 | ACGCTTAC | -0.00865 ± 0.0059
82 | ATTGAAGG | 6e-05 ± 0.019
83 | ATCCACCG | -0.1554 ± 0.001
84 | TACATGCA | 0.181 ± 0.0009
85 | CCCATTGA | 0.02 ± 0.063
86 | GCACGTGA | 0.241 ± 0.026
87 | AAAATGAC | 0.134 ± 0.0081
88 | CGACGCAG | -0.238 ± 0.017
89 | ACATATCG | 0.0421 ± 0.053
90 | GTTATTAA | 0.0581 ± 0.1
91 | AGCCTAGA | -0.0899 ± 0.028
92 | TAGCAATA | -0.02 ± 0.012
93 | AATGTTGA | 0.0172 ± 0.078
94 | CATGCAAG | 0.0851 ± 0.0044
95 | ACACCGTA | 0.0971 ± 0.049
96 | AATGCCAT | 0.0622 ± 0.045
97 | ACCTCCCA | -0.0967 ± 0.065
98 | CCACCCCA | 0.275 ± 0.1
99 | CACGTGGG | 0.438 ± 0.0088
100 | AATGGGTA | 0.039 ± 0.0031
101 | ACTTGGGG | 0.3507 ± 0.0032
102 | ATTTTTAC | 0.127 ± 0.05
103 | CATAAATA | 0.293 ± 0.029
104 | CATCGTAC | -0.0597 ± 0.0024

Row | Sequence | PBM 8-mer E-score
105 | ATTCCCCC | -0.0763 ± 0.046
106 | ACTATAGA | 0.118 ± 0.11
107 | ACAGGAGC | -0.00133 ± 0.025
108 | ACCGCTTC | -0.17 ± 0.019
109 | ATGAATGC | 0.164 ± 0.06
110 | GCAAATCA | -0.0255 ± 0.056
111 | GACTCTTA | 0.151 ± 0.032
112 | AGTGCATC | -0.00688 ± 0.015
113 | AGAATTGG | 0.092 ± 0.037
114 | GTAGCTAC | 0.0481 ± 0.06
115 | AGAAATGC | 0.177 ± 0.015
116 | ACACCCAC | 0.2 ± 0.028
117 | AGCTAAAA | -0.0318 ± 0.011
118 | CACCCATA | 0.21 ± 0.0057
119 | CCATGTAG | 0.172 ± 0.0065
120 | CCCCACCC | 0.282 ± 0.076
121 | GATACGCA | 0.115 ± 0.031
122 | GACCCACA | 0.0373 ± 0.043
123 | ATTACGAA | -0.000195 ± 0.03
124 | ATAAACGC | -0.0771 ± 0.058
125 | ACCTTCCG | 0.156 ± 0.054
126 | AGGATAAT | 0.148 ± 0.024
127 | GTCGATTA | -0.0254 ± 0.015
128 | CAAGCGCC | -0.226 ± 0.091
129 | ATGTAACG | 0.0488 ± 0.0084
130 | GCCGCCCC | 0.0256 ± 0.14

Row | Sequence | PBM 8-mer E-score
131 | ACCCATAA | 0.25 ± 0.023
132 | ATGAACTC | -0.04627 ± 0.0002
133 | ATAATGGC | 0.012 ± 0.012
134 | ACCACCCG | -0.0962 ± 0.022
135 | ACGCAACC | -0.0577 ± 0.0052
136 | CCGTAGAG | -0.0843 ± 0.033
137 | GAGCCCGC | -0.24 ± 0.016
138 | GCTGCACA | -0.179 ± 0.029
139 | AGGGGGAG | -0.0302 ± 0.048
140 | CAAATTTC | 0.208 ± 0.085
141 | AGCAGGCT | -0.169 ± 0.016
142 | ACTATGCC | 0.101 ± 0.025
143 | ACGCGCGC | 0.1365 ± 0.00093
144 | ATATCCCG | 0.0587 ± 0.04
145 | CAACATGC | -0.00139 ± 0.11
146 | CCCATCAC | 0.249 ± 0.026
147 | ATTGAAGC | 0.00997 ± 0.0075
148 | CAATTGGG | 0.233 ± 0.044
149 | GTAGTGAA | 0.206 ± 0.042
150 | ATAGTGCG | 0.0132 ± 0.011
151 | CCCCCTTC | -0.174 ± 0.065
152 | ACGCGCGT | 0.3355 ± 0.0029
153 | ATATTTTA | 0.238 ± 0.0056
154 | TCCGTCCA | -0.0552 ± 0.013
155 | ATTACGAG | 0.164 ± 0.013
156 | CAAGCATC | -0.0457 ± 0.013

Row | Sequence | PBM 8-mer E-score
157 | GAATTCCA | 0.0438 ± 0.014
158 | CGTCCACC | -0.0444 ± 0.07
159 | CATTGCCA | -0.0459 ± 0.045
160 | GTACGCAA | -0.0811 ± 0.049
161 | ATAACTTA | 0.0822 ± 0.028
162 | TGCATTAA | 0.267 ± 0.01
163 | GTAATTAC | 0.2036 ± 0.0011
164 | AATATCCG | -0.0514 ± 0.051
165 | ACTAAAGT | 0.0154 ± 0.055
166 | ATCTTAAA | 0.0723 ± 0.05
167 | CTCAGGTA | -0.158 ± 0.024
168 | ATTACCCA | 0.2414 ± 0.0019
169 | ACGTGCAA | 0.252 ± 0.037
170 | CTGCAATA | 0.0131 ± 0.065
171 | AAAACAGC | 0.13 ± 0.037
172 | AATAGGGC | -0.00932 ± 0.054
173 | CAGTGAAG | -0.0862 ± 0.073
174 | AAAGCTGC | 0.108 ± 0.027
175 | AGTTTCAC | 0.045 ± 0.0036
176 | ATTCATTG | 0.0825 ± 0.018
177 | AGTTGCTA | 0.0844 ± 0.05
178 | AGAAGTAA | 0.141 ± 0.011
179 | GGTATCTA | 0.0221 ± 0.013
180 | AATGGCGA | 0.135 ± 0.067
181 | ATATACTC | 0.173 ± 0.053
182 | CTACAAGC | -0.00747 ± 0.0035

Row | Sequence | PBM 8-mer E-score
183 | GATAATAA | 0.191 ± 0.037
184 | TATGGGGA | 0.28 ± 0.014
185 | AATACAAC | 0.218 ± 0.053
186 | CGTGCATA | 0.165 ± 0.016
187 | AAGATGCA | 0.262 ± 0.023
188 | TAGAACGA | 0.0786 ± 0.036
189 | CATTGCTA | 0.102 ± 0.021
190 | ATTAATGA | 0.278 ± 0.055
191 | ATGCATCA | 0.332 ± 0.0056
192 | ACTACATA | 0.239 ± 0.06
193 | CATATATG | 0.305 ± 0.007
194 | CAAGGGGA | 0.24 ± 0.015
195 | TCCACCCA | 0.0351 ± 0.068
196 | ATTAAATA | 0.208 ± 0.023
197 | GTTTCTTA | 0.0179 ± 0.046
198 | AACACAAA | 0.25 ± 0.03
199 | AACGTGGC | 0.192 ± 0.021
200 | GCATGATA | 0.214 ± 0.029
201 | CACATGTG | 0.395 ± 0.00083
